SW480 rereplic – A quantitative high throughput screen for small molecules that induce DNA re-replication in SW480 colon adenocarcinoma cells; SW480 DNA re-replication, Hoechst DNA content imaging, 48 h; Potency, µM (series often up to 46.1 µM), inactives show top-dose re-replication activation, hits mostly activators; 1.8% of 340,000 active; AID 624297, 2012; also: % of control where 0% means no effect; nearly all actives have a fitted effect of over 55% in size
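DNA re-replication was detected as more nuclei of elevated Hoechst intensity after 48 hr exposure to compound (23 nL pinned per well of 250 cells).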
KB-3-1 tox – qHTS assay for MDR1-selective chemotherapeutics: Primary screen using the parental adenocarcinoma cell KB-3-1 | Potency, µM (series often up to 46.1 µM), actives largely listed as cytotoxic | KB-3-1 viability, CellTiter-Glo ATP luminescence, 72 h | AID 1347075, 2019 | 1.4% of 400,000 active; also: % is scaled to controls: 0 for no effect and ±100 for the full control effect; nearly all actives have a fitted effect of over 60% in size
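KB-3-1 parental drug-naive adenocarcinoma cells in DMEM/10% FBS, incubated 72 h at 37 C with pin-transferred compounds across a concentration series. Viability by CellTiter-Glo luminescence; concentration-response curves fitted after normalization.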
ELG1 repair inh – qHTS screen for small molecules that inhibit ELG1-dependent DNA repair in human embryonic kidney (HEK293T) cells expressing luciferase-tagged ELG1 | HEK293T ELG1-luciferase reporter, luminescence, 16 h; DNA damage induced by 5-fluorouridine | Potency, µM (highest dose often 46.1 µM), inactives show at the top dose activity change, negative = inhibition, most hits filed as inhibitors | 2.3% of 330,000 active; also: % is scaled to controls: 0 for no effect and ±100 for the full control effect; nearly all actives have a fitted effect of over 55% in size
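DMSO vehicle served as the neutral condition. Each well held 2,000 cells given 5-fluorouridine plus compound; after 16 hr at 37 °C/5% CO2, ONE-Glo was added and luciferase measured 30 min later.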
KB-V1 MDR tox – qHTS assay for MDR1-selective chemotherapeutics: Primary screen using the drug-selected MDR subline cells KB-V1; KB-V1 MDR cells viability, CellTiter-Glo, 72 h; 3.4% of 400,000 active; Potency, µM (titrated, usually from 46.1 µM), actives largely listed as cytotoxic; AID 1347076, 2019; also: % is scaled to controls: 0 for no effect and ±100 for the full control effect; nearly all actives have a fitted effect of over 60% in size
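Potencies derive from concentration-effect curves fitted to normalized luminescence (CellTiter-Glo) of KB-V1 cells treated for 72 h at 37 degrees C in phenol-red-free DMEM containing 10% FBS.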
MCF10A rereplic – A quantitative high throughput screen for small molecules that induce DNA re-replication in MCF 10a normal breast cells; MCF 10A DNA re-replication, Hoechst nuclear intensity, 48 h; Potency, µM (titrated, usually from 46.1 µM), for inactives: at the top dose activity, positive = re-replication, hits mostly activators; 2.9% of 350,000 active; also: % of control where 0% means no effect; nearly all actives have a fitted effect of over 50% in size
An asterisk follows results filed as active; i = inactive; ? = inconclusive; . = not tested or not shown; [ ] = remark or other dose. In the library only some 8.1% were active in any assay of this set; here they are far more common. Calls follow the shape of the dose curve; as a rule, active = well fitted curve in the direction sought with a large enough effect; inconclusive = small, poorly fitted or top-dose-only effect, or another doubt; inactive = no such curve, though single readings can be large; an effect the other way counts as inactive or inconclusive. Potency is read from the fitted curve at half-maximal effect.

SMILES | SW480 rereplic | KB-3-1 tox | ELG1 repair inh | KB-V1 MDR tox | MCF10A rereplic
COC(=O)c1nc(-c2ccccc2)nc(-c2ccccc2)c1C(=O)OC | -19.0% | ? | . | i | 1.5%
Clc1ccc(-c2ccc(C=Nc3ccc(N4CCOCC4)cc3)o2)c(Cl)c1 | 0.1% | i | 2.6% | i | 10.9%
Cc1ccc(NC(=O)/C=C/c2cccs2)c([N+](=O)[O-])c1 | 20.6µM* | ? | ? | 5.8µM* | ?
O=c1cc(-c2ccccc2Cl)oc2cc(O)cc(O)c12 | 0.7% | i | 10.0% | i | ?
Cc1ccc(-c2cc(-c3ccccc3)c3c(N)c(S(C)(=O)=O)sc3n2)cc1 | 11.6µM* | ? | -15.9% | ? | ?
COc1cc2c(cc1OC)CN(C(=O)/C=C/c1cccs1)CC2 | 13µM* | 3.66µM* | 9.5% | ? | 4.11µM*
Cc1ccccc1Nc1nnc(SCc2nc3ccccc3c(=O)[nH]2)s1 | . | . | 0.1% | . | .
CC(c1ccccc1)N(CCC(c1ccccc1)C1CCOC(C)(C)C1)C(=O)c1ccco1 (stereo not drawn) | -2.1% | i | 23.1µM* | 9.2µM* | 16.4µM*
CCOC(=O)/C(=N\Nc1ccccc1)S(=O)(=O)c1ccccc1 | 2.4% | i | ? | i | 19.7%
COCC(=O)N(Cc1nc2sc(C)c(C)c2c(=O)[nH]1)C1CCCCC1 | -1.6% | i | 6.1% | i | -1.3%
O=C(c1ccccc1Cl)N1CCn2c1nc1ccccc12 | 3.9% | i | 14.7% | i | -4.3%
Cc1ccc(OCCn2cnc3cc([N+](=O)[O-])ccc3c2=O)cc1 | -1.6% | ? | 20.6µM* | ? | 18.2%
CCCCN(C)c1nc2c(S(=O)(=O)c3ccc(CC)cc3)nnn2c2ccc(Cl)cc12 | . | i | . | i | .
CCS(=O)(=O)c1ncc(Cl)c(C(=O)Nc2ccc(S(=O)(=O)N(C)c3ccccc3)cc2)n1 | 10.3µM* | 2.59µM* | ? | ? | ?
CCn1cc(/C=C(\NC(=O)c2ccccc2)C(=O)NCCN2CCOCC2)c2ccccc21 | . | i | . | i | .
O=C(CCNS(=O)(=O)c1cccs1)N1CCN(c2cccc(Cl)c2)CC1 | 0.9% | i | 1.5% | ? | 27.2%
COc1ccc(NC(=O)Cn2nnc(-c3ccccc3NC(=O)c3cccs3)n2)cc1 | ? | ? | -27.6% | i | 14.6µM*
COc1ccccc1Nc1c2c(nc3ccc(N)cc13)CCCC2 | ? | i | -8.2% | i | -0.6%
CC(C)C(=O)N1CCN(c2ccc(NC(=O)c3ccc4c(c3)OCCO4)cc2Cl)CC1 | 5.7% | ? | 5.8µM* | 2.91µM* | 18.4µM*
Cc1cc(C)c(OCC(=O)Nc2cccc(NC(=O)c3ccco3)c2)c(Br)c1 | 1.5% | i | ? | 20.6µM* | 0.9%
CCOC(=O)c1sc(NC(=O)c2cc(-c3ccc(C)cc3)nc3ccccc23)c(C#N)c1C | 0.8% | ? | ? | 3.26µM* | ?
COc1cc(-c2nc3ccc(C)cn3c2NCc2ccccc2)ccc1-c1cccc(Cl)c1 | ? | i | -8.0% | i | ?
CCOC(=O)C1CCCN(Cc2cc(Br)c(OC)cc2OC)C1 (stereo not drawn) | -1.2% | i | -1.1% | 10.3µM* | 1.5%
CN(C)S(=O)(=O)c1cccc(NC(=O)c2ccc(S(=O)(=O)N3CCCCC3)cc2)c1 | -10.7% | i | ? | i | -4.5%
Cc1cccc(CSc2cccc3cccnc23)c1 | 6.51µM* | ? | ? | ? | ?
O=C1CCCC2=C1C(c1ccc(O)cc1)c1c(ccc3ccccc13)N2 (stereo not drawn) | ? | i | -1.9% | i | 16.4µM*
Cc1onc(-c2ccccc2)c1C(=O)Nc1sc2c(c1C#N)CCC2 | ? | ? | ? | 4.61µM* | ?
COc1ccc(OC)c(CCNC(=O)c2c(C)nn(-c3ccc(F)cc3)c2-n2cccc2)c1 | . | ? | . | 11.6µM* | .
COc1cc(OC)c(C(=O)OC(C)C(=O)NCc2ccc3c(c2)OCO3)cc1OC (stereo not drawn) | -6.1% | i | ? | ? | -15.0%
